Laboratory results as given in PubChem BioAssay (Tox21).
Inconclusive results are not listed. Where a call stands in place of a potency, no number is given. Active and inactive are the calls of the source. The call rests on the fitted dose curve.

test: p53 small molecule agonists, cell-based qHTS assay with human liver microsomes: qHTS cell viability counter screen (AID 1963579); conditions: p53RE-bla HCT-116 viability, ATP luminescence, 16 h, HLM; series mostly up to 66 µM; further: nearly all actives have a fitted effect of over 45% in size
From the text: National Center for Advancing Translational Sciences [NCATS]
Division of Preclinical Innovation [DPI]
U.S. Environmental Protection Agency [EPA]
National Institutes of Environmental Health Sciences [NIEHS]
National Toxicology Program [NTP]
U.S. Food and Drug Administration [FDA]
p53, a tumor suppressor protein, is activated following cellular insult, including DNA damage and other cellular stresses. The activation of p53 regulates cell fate by inducing DNA repair, cell cycle arrest, apoptosis, or cellular senescence. The activation of p53, therefore, is a good indicator of DNA damage and other cellular stresses. […] The activation of the reporter gene under culture conditions can be detected by fluorescence intensity. This cell line was used to screen the Tox21 10K compound library in the condition of presence of human liver microsomes and to identify agonists that activate the p53 signaling pathway after in vitro metabolic activation (Ooka et al., Archive of Toxicology 96:1975-1987, 2022).
Tox21 Assay Protocol Summary:
The p53RE-bla cells were dispensed at 4,000cells/3ul/well in 1536-well black-clear bottom plates. After the assay plates were incubated at 37 C, 5% CO2 incubator for 5 hours, 23 nL of compounds dissolved in DMSO, positive controls or DMSO only was transferred to the assay plate. Following compound addition, 3 uL of human liver microsomes (XenoTech, Kansas City, KS) at final concentration of 0.5 mg/mL and 1uL of B-Nicotinamide adenine dinucleotide 2'-phosphate (NADPH) at final concentration of 0.5 mg/mL were transferred to the assay plate. The plates were incubated at 37 C for 16 hours. 1 uL of LiveBLAzer detection mixture was added to each well and the plates were incubated at room temperature in the dark for 2 h. Fluorescence intensity at 460 and 530 nm emission and 405 nm excitation were measured by an Envision plate reader. For cell viability readout that measures cytotoxicity, 4 ul/well of CellTiter-Glo reagent was added into the assay plates using a Flying Reagent Dispenser. After 30 min incubation at room temperature, the luminescence intensity in the plates was measured using a ViewLux plate reader.
Potency means the concentration at half of the fitted maximal effect.

Question: With `CCCCCCCCCCCC(=O)OCC(O)CO` (stereo not given) as the molecule, how does the Potency read?
Answer: inactive

Question: For `C/C=C1\C(=O)C[C@H]2[C@@H]3CCC4=CC(=O)CC[C@]4(C)[C@H]3CC[C@]12C`, which Potency is on record?
Answer: inactive

Question: For `Nc1nc2ccccc2n1Cc1ccc(F)cc1`, which Potency is on record?
Answer: inactive

Question: For `CN(C)CCCO[C@@H]1[C@H]2OC(C)(C)O[C@H]2O[C@@H]1C(O)CO` (stereo not given in full), which Potency is on record?
Answer: inactive

Question: Which Potency does the source give for `CCCCN1C(=O)c2ccccc2C1=O` here?
Answer: inactive

Question: For `CCNC(=O)NCc1cccc(Cl)c1`, which Potency is on record?
Answer: inactive

Question: Which activity change, negative = cytotoxicity does the source give for `CC1CN(c2cc3c(cc2F)c(=O)c(C(=O)O)cn3-c2ccc(F)cc2F)CCN1` (stereo not given) here?
Answer: 1.1% [at 5.99 µM] (inactive)

Question: With `O=C(Nc1ccc2c(c1)Cc1ccccc1-2)C(F)(F)F` as the molecule, how does the Potency read?
Answer: inactive

Question: Which Potency does the source give for `OC12N=C(c3ccccc3)SC1Cc1cc(Cl)ccc12` (stereo not given) here?
Answer: inactive

Question: For `COc1cc(NC(C)CCCN)c2ncccc2c1` (stereo not given), which Potency is on record?
Answer: inactive

Question: Which Potency does the source give for `CCCCCCCCCCCCC1CO1` (stereo not given) here?
Answer: inactive

Question: For `CC(=O)S[C@@H]1CC2=CC(=O)CC[C@]2(C)[C@H]2CC[C@@]3(C)[C@@H](CC[C@@]34CCC(=O)O4)[C@H]12`, which Potency is on record?
Answer: inactive

Question: With `CCCC(CC)c1ccccc1` (stereo not given) as the molecule, how does the Potency read?
Answer: inactive

Question: For `CC(CN=Cc1ccccc1O)N=Cc1ccccc1O` (stereo not given), which Potency is on record?
Answer: inactive

Question: Which Potency does the source give for `CCCCN1C[C@H](O)[C@@H](O)[C@H](O)[C@H]1CO` here?
Answer: inactive

Question: Which Potency does the source give for `COc1cc(-c2ccc(=O)[nH]n2)ccc1OC(F)F` here?
Answer: inactive

Question: Which Potency does the source give for `CCOCCn1c(N2CCCN(C)CC2)nc2ccccc21` here?
Answer: inactive

Question: Which Potency does the source give for `CCOC(=O)COc1ccc2c(c1)CC(NCC(O)c1cccc(Cl)c1)CC2` (stereo not given) here?
Answer: inactive

Question: With `CCOc1nc2cccc(C(=O)OC(C)OC(=O)OC3CCCCC3)c2n1Cc1ccc(-c2ccccc2-c2nn[nH]n2)cc1` (stereo not given) as the molecule, how does the Potency read?
Answer: 12.9 µM (active)

Question: For `CCCCc1cc2ccccc2c(OCCN(C)C)n1`, which Potency is on record?
Answer: inactive

Question: With `CC(C)=CCOc1ccc(/C=C/C(=O)c2ccc(OCC=C(C)C)cc2OCC(=O)O)cc1` as the molecule, how does the Potency read?
Answer: inactive

Question: For `Clc1sc(Cl)c(Cl)c1Cl`, which Potency is on record?
Answer: inactive

Question: With `C1CCCCCCCCCCC1` as the molecule, how does the activity change, negative = cytotoxicity read?
Answer: -2.12% [at 13.5 µM] (inactive)

Question: For `O=[N+]([O-])c1cccc(S(=O)(=O)O)c1`, which Potency is on record?
Answer: inactive

Question: For `CCCc1nc(C)c2c(=O)[nH]c(-c3cc(S(=O)(=O)N4CCN(CC)CC4)ccc3OCC)nn12`, which Potency is on record?
Answer: inactive

Question: Which Potency does the source give for `CCCCCCOc1ccc(O)cc1` here?
Answer: inactive

Question: With `CC/C(C)=N\O[Si](C)(O/N=C(\C)CC)O/N=C(\C)CC` as the molecule, how does the Potency read?
Answer: inactive

Question: With `C/C=C(\C)C(C)=O` as the molecule, how does the Potency read?
Answer: inactive

Question: With `CCCc1ccccc1O` as the molecule, how does the Potency read?
Answer: inactive

Question: For `O=[N+]([O-])c1ccc(O/N=C/c2cc(Br)c(O)c(Br)c2)c([N+](=O)[O-])c1`, which Potency is on record?
Answer: inactive

Question: Which Potency does the source give for `O=C(O)CCCCCCCCCCCBr` here?
Answer: inactive

Question: With `CCCCOC(=O)CC#N` as the molecule, how does the Potency read?
Answer: 17 µM (active)

Question: For `COC(=O)CC(C)CCC=C(C)C` (stereo not given), which Potency is on record?
Answer: 45.8 µM (active)

Question: For `CCCCNC1CC(C)(C)NC(C)(C)C1`, which Potency is on record?
Answer: inactive

Question: For `COc1cc2nc(N(C)CCCNC(=O)C3CCCO3)nc(N)c2cc1OC` (stereo not given), which Potency is on record?
Answer: inactive

Question: For `CC(C)C(=O)OCCc1ccccc1`, which Potency is on record?
Answer: inactive

Question: For `C1CCC2(CCCCO2)OC1`, which Potency is on record?
Answer: inactive

Question: Which Potency does the source give for `CNCCCC1c2ccccc2C=Cc2ccccc21` here?
Answer: inactive

Question: With `Cc1ccc(-c2ncc(Cl)cc2-c2ccc(S(C)(=O)=O)cc2)cn1` as the molecule, how does the Potency read?
Answer: inactive

Question: For `Cc1oc(-c2ccccc2)nc1CCOc1cccc2c1ccn2CCC(=O)O`, which Potency is on record?
Answer: inactive
